The values that follow come from PubChem BioAssay (NCATS).

A number with no mark means an inactive call. Results filed as inconclusive are left out. Active and inactive are the calls of the source. Unless noted, calls come from the whole dose curve; as a rule, active = well fitted curve in either direction with a large enough effect (not every such curve was filed as active); inconclusive = small, poorly fitted or top-dose-only effect, or another doubt; inactive = flat fitted curve, though single readings scatter.

The target in test [1] is Lysosomal acid glucosylceramidase (Homo sapiens) (UniProt P04062). The test can be described thus: Glucocerebrosidase-p2 (AID 348; in the data active = potency below about 10 µM; note: potency is the fitted concentration of half-maximal effect). The conditions noted are these: purified GBA, blue fluorogenic substrate, 40 min. The essentials: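 Compounds titrated from 0.6 nM upwards against 0.2 nM enzyme in pH 5.9 citric acid/KH2PO4, taurocholate, tween-20; blue fluorogenic substrate 80 uM, 40 min room temperature, stopped and read Ex 365/Em 440 for AC50.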

Test [2] can be described thus: AP1 Signaling Pathway (AID 357). Note: % is set by controls: 0 for no effect and ±100 for the full control effect. To be noted: ME-180 AP-1-bla reporter, EGF-induced, beta-lactamase ratio, 5 h; at 7.69 µM (top of the series) unless noted. An outline of the steps: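 ME-180 cells with beta-lactamase reporter under AP-1 response element, stimulated with EC50 EGF; compounds tested in titration series, 5 h at 37 °C. CCF4 substrate added 2.5 h at room temperature; 460/530 nm emission ratio gave %activity and AC50.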

A short description of test [3]: NFAT Signaling Pathway (AID 444).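 Note: carbachol stimulus at about its EC50 of 1 µM final; % is set by controls: 0 for no effect and ±100 for the full control effect.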 The conditions noted are these: Jurkat NFAT-bla M1, carbachol, beta-lactamase ratio, 5 h; at 7.69 µM (top of the series) unless noted. The essentials:
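Read-out: CCF4 FRET ratio (460 nm/530 nm) after 1 h RT dye loading, used for %activity and AC50 from titration series. Cells: Jurkat NFAT-β-lactamase/M1 line, treated with compound plus 1 uM carbachol for 5 h, 37 °C.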

A short description of test [4]: Stat Signaling Pathway (AID 446).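 Note: ME-180 cervical cancer cells given 40 pM IL-6 alongside compound; SIE-controlled beta-lactamase reporter measured as 460/530 nm FRET emission ratio; % is set by controls: 0 for no effect and ±100 for the full control effect.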 The conditions noted are these: ME-180 SIE beta-lactamase reporter, IL-6 stimulated, 5 h; at 7.69 µM (top of the series) unless noted. An outline of the steps:
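Reporter line: ME-180 cervical carcinoma, SIE-beta-lactamase. Treatment: compound with 40 pM IL-6, 5 hrs, 37 C, in low-serum OPTI-MEM with 10 mM HEPES pH 7.3. Detection: 460/530 nm fluorescence.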

Test [5] concerns the target Glucocorticoid receptor (Homo sapiens) (UniProt P04150). Put plainly: GR-EFC Redistribution (AID 451; calls by dose curve; note: potency is the fitted concentration of half-maximal effect). To be noted: CHO-K1 GR-EFC translocation, beta-gal luminescence, 2 h. The essentials:
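Translocation of GR-ED fusion to nuclear EA restores b-gal, read by luminescence after 1 h room-temperature detection. Engineered CHO-K1 biosensor cells, 1,000/well, exposed 2 h at 37 C to titrations up to 46 uM final.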

In test [6] the target is Mitogen-activated protein kinase 10 (Mus musculus) (UniProt Q61831). Put plainly: JNK3 AlphaScreen Assay (AID 530).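 Note: kinase came from lysate of stimulated human HepG2 cells; signal reports phosphorylation of biotinylated GST-cJun 1-79 at Ser73 with 10 µM ATP; % is set by controls: 0 for no effect and ±100 for the full control effect.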 The conditions noted are these: JNK3 lysate, c-Jun phosphorylation; series mostly up to 57.1 µM. An outline of the steps:
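Room-temperature AlphaScreen kinase assay; pre-activated HepG2 lysate as JNK3 source, biotin-GST-cJun(1-79) substrate, 10 uM ATP, compound 15 min preincubation.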
(Alpha assays give light when donor and acceptor beads are brought close together.)

For test [7], the target named is 3',5'-cyclic-AMP phosphodiesterase 4B (Homo sapiens) (UniProt Q07343). Put plainly: qHTS Assay for Inhibitors of PDE-IV (AID 607; active = well fitted activation curve with a large enough effect in the main read-out, with a control signal flat, not every such curve was filed as active; note: % of control where 0% means no effect). To be noted: HEK293 ACTOne CNG channel cells, membrane potential fluorescence; series mostly up to 22.9 µM. An outline of the steps: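 Cell-based read-out of cAMP via a modified cyclic nucleotide-gated channel and membrane potential dye (535/590 nm) in HEK293 cells expressing PDE4 endogenously. Compounds tested up to 22.9 uM final; 100 uM RO 20-1724 reference.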
Background: qHTS replaces the single test concentration by a dilution series.

Test [8] can be described thus: Primary qHTS for small molecule stabilizers of the endoplasmic reticulum resident proteome: Secreted ER Calcium Modulated Protein (SERCaMP) assay (AID 1508630; active = well fitted curve in the direction sought with a large enough effect; an effect the other way counts as inactive or inconclusive; note: % is set by controls: 0 for no effect and ±100 for the full control effect). The conditions noted are these: SH-SY5Y GLuc-SERCaMP (Gaussia luciferase released on ER calcium loss) secretion, thapsigargin, luminescence; series mostly up to 38.4 µM. The essentials: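 GLuc-SERCaMP-expressing SH-SY5Y cells, pretreated 16 h with compound, are challenged with thapsigargin to empty ER calcium stores; after 4 h, coelenterazine is added directly to the medium and luminescence is imaged.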

Test [9] concerns the target Cytochrome P450 2C9 (Homo sapiens) (UniProt P11712). The test can be described thus: qHTS Assay for Inhibitors and Substrates of Cytochrome P450 2C9 (AID 883; active = well fitted curve in the direction sought with a large enough effect; an effect the other way counts as inactive or inconclusive; note: potency is the fitted concentration of half-maximal effect; nearly all actives have a fitted effect of over 60% in size). To be noted: recombinant CYP2C9, luciferin-H luminescence, 60 min; series mostly up to 57.1 µM. An outline of the steps:
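Luminescent read-out of deoxyluciferin hydroxylation, normalized to 57uM sulphaphenazole (AC100). Reaction: 10nM enzyme, 100uM Luciferin-H (equal to KM), 25mM KPO4, 10 min compound preincubation, then 60 min with NADPH regeneration, both at 37C.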

In test [10] the target is Cytochrome P450 3A4 (Homo sapiens) (UniProt P08684). Put plainly: qHTS Assay for Inhibitors and Substrates of Cytochrome P450 3A4 (AID 884; active = well fitted curve in the direction sought with a large enough effect; an effect the other way counts as inactive or inconclusive; note: potency is the fitted concentration of half-maximal effect; nearly all actives have a fitted effect of over 50% in size). The conditions noted are these: recombinant CYP3A4, Luciferin-PPXE luminescence; series mostly up to 57.1 µM. An outline of the steps: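 20 nM human CYP3A4 with 25 uM Luciferin-PPXE (at KM) in 200 mM KPO4, preincubated 10 min with compound; NADPH regeneration started a 60 min RT reaction. Luciferin detected by luminescence, normalized to 57 uM ketoconazole as full inhibition.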

Test [11] has the same target. Put plainly: qHTS Assay for Activators of Cytochrome P450 3A4 (AID 885; active = well fitted curve in the direction sought with a large enough effect; an effect the other way counts as inactive or inconclusive; note: nearly all actives have a fitted effect of over 65% in size). The conditions noted are these: recombinant CYP3A4, Luciferin-PPXE luminescence, 60 min; series mostly up to 57.1 µM. The essentials:
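Signal was normalized against complete inhibition by 57 uM ketoconazole. The reaction used 20nM CYP3A4 with 25uM Luciferin-PPXE, 10-min compound preincubation and a 60-min NADPH-supported step at RT.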

Test [12] addresses Cytochrome P450 2C19 (Homo sapiens) (UniProt P33261). Put plainly: qHTS Assay for Inhibitors and Substrates of Cytochrome P450 2C19 (AID 899; active = well fitted curve in the direction sought with a large enough effect; an effect the other way counts as inactive or inconclusive; note: potency is the fitted concentration of half-maximal effect; nearly all actives have a fitted effect of over 60% in size). To be noted: recombinant CYP2C19, luciferin-H EGE luminescence; series mostly up to 57.1 µM. The essentials:
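Luminescence readout of luciferin formed from 10uM Luciferin-H EGE (KM level) by 5 nM CYP2C19 in 50mM KPO4. 60 min NADPH-driven reaction at 37C after 10 min compound preincubation; data scaled to 57uM ketoconazole inhibition.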

Chain of Lysosomal acid glucosylceramidase (Homo sapiens) (P04062 whole entry, looked up): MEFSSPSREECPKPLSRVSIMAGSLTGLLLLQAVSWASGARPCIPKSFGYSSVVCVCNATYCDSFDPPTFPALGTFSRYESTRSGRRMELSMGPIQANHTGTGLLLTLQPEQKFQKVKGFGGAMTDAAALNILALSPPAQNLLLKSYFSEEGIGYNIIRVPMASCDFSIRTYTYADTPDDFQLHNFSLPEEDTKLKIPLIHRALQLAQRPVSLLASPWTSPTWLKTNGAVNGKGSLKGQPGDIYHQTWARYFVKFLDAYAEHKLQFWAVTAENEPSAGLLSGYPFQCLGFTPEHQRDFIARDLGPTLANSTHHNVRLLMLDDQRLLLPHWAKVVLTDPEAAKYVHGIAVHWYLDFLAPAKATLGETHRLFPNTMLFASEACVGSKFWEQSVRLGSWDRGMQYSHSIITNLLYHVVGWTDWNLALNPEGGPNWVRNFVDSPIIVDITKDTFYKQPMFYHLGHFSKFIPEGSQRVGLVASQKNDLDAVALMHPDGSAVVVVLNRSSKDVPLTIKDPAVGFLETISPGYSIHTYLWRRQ
Chain of 3',5'-cyclic-AMP phosphodiesterase 4B (Homo sapiens) (Q07343 whole entry, looked up): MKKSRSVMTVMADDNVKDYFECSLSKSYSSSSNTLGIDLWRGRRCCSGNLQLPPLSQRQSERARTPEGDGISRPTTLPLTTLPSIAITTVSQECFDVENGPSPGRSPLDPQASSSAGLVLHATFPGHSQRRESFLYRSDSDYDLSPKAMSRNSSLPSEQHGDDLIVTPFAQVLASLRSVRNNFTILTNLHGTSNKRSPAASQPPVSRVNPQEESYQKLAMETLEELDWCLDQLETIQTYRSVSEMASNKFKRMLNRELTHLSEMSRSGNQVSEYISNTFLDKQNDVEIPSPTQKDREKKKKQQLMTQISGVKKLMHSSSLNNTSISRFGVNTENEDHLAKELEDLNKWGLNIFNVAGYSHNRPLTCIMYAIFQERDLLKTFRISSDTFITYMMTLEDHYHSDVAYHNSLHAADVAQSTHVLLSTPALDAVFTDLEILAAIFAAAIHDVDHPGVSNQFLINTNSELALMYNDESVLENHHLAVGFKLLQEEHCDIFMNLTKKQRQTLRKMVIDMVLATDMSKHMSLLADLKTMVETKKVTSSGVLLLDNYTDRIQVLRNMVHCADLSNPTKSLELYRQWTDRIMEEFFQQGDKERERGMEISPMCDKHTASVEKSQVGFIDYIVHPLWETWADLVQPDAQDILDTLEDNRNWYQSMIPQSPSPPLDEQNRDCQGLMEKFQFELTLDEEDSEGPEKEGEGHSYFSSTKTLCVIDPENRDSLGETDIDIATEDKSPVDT
Chain of Glucocorticoid receptor (Homo sapiens) (P04150 whole entry, looked up, the tested form may be a part): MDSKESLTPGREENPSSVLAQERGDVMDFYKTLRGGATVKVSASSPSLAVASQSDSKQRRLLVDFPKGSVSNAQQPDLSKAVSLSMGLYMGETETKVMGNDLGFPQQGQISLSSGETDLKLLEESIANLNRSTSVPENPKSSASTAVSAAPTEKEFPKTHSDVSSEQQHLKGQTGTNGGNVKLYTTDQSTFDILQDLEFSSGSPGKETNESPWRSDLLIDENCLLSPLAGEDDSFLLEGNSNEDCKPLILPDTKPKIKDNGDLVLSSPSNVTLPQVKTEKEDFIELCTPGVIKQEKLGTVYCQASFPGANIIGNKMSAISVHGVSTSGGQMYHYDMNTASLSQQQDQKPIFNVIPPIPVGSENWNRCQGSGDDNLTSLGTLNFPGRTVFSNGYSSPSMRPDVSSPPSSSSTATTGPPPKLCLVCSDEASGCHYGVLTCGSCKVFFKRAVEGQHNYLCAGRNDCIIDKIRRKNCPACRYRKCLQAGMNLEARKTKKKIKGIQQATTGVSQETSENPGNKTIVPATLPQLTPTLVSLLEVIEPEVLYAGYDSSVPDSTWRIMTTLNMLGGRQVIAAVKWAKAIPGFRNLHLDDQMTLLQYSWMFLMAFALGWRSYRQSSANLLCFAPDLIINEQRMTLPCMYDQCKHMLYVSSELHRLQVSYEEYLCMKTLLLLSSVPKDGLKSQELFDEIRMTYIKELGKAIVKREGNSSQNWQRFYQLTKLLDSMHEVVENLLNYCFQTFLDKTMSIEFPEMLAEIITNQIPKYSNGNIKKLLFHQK
Chain of Cytochrome P450 3A4 (Homo sapiens) (P08684 whole entry, looked up): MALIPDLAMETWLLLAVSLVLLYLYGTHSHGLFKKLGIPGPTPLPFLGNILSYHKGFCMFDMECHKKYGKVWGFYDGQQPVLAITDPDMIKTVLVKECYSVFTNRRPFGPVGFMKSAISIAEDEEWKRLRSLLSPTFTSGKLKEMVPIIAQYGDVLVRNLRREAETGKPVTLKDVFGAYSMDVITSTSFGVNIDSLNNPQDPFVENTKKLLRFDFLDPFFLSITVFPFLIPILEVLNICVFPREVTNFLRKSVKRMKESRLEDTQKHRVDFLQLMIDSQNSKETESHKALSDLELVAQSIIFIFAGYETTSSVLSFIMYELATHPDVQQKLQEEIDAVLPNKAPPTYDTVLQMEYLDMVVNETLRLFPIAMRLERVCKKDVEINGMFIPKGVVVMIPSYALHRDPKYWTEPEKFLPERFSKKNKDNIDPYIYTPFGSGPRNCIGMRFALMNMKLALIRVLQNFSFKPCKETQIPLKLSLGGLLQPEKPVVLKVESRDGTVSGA
Chain of Cytochrome P450 2C9 (Homo sapiens) (P11712 whole entry, looked up): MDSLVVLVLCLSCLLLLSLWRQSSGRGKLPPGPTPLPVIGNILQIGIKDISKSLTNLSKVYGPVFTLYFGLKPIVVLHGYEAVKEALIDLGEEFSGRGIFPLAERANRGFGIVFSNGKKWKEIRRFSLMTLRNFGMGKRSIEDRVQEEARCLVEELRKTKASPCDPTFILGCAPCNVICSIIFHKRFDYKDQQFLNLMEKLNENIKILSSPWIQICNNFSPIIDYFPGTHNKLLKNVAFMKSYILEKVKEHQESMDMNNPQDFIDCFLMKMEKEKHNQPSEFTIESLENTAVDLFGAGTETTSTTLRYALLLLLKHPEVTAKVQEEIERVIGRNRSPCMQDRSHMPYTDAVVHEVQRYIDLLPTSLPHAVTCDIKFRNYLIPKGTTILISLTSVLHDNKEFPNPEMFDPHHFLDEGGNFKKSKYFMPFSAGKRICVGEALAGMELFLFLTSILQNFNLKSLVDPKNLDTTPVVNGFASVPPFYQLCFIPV
Chain of Cytochrome P450 2C19 (Homo sapiens) (P33261 whole entry, looked up): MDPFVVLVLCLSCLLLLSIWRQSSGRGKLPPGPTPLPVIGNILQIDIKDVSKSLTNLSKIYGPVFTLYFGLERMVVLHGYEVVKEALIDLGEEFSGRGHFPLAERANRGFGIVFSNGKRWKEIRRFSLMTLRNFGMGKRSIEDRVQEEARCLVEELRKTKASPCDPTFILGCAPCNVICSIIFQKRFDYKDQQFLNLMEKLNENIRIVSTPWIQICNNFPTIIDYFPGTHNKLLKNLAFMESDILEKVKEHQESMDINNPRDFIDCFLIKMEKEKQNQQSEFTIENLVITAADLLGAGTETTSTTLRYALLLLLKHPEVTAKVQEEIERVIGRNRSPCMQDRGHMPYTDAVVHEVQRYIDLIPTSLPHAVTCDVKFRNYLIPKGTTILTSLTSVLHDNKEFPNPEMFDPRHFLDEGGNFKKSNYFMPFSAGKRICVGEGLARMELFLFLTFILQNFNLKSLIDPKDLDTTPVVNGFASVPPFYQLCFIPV

Regarding `O=C(Nc1cccc(F)c1)N1CCCC2(CCN(C(=O)c3csnn3)CC2)C1`, the Potency was more than 11.4 µM in [1] and more than 46 µM in test [5]. Also, the results for the activity change, negative = inhibition in test [2] and in [3] were -12.3% and -19.5%, respectively. Further, the activity, negative = inhibition in test [4] is -9.38%. The Potency result in [6] and in test [7] was “inactive” each time. The result in test [8] was inactive.
Turning to `COc1ccc(C(=O)N2CCC[C@@]3(CCN(C)C3)C2)cc1`, the results for the Potency in [1] and in [5] were more than 11.4 µM and more than 46 µM, respectively. The values for the activity change, negative = inhibition in [2] and in [3] were 10.5% and -2.06%, respectively. Moreover, the activity, negative = inhibition in [4] was 1.69%. The Potency result in test [6] and in [7] was “inactive” in each case. Also, in [8], the outcome was inactive.
In the case of `CS(=O)(=O)N1CCC2(CCCN(Cc3cc(C(F)(F)F)cc(C(F)(F)F)c3)C2)CC1`, the Potency was more than 11.4 µM in [1] and more than 46 µM in test [5]. Also, the activity change, negative = inhibition in test [2] was 20%; in test [3] it was -14.4%. Further, the activity, negative = inhibition in test [4] was 5.1%. Besides, the Potency result in test [6] and in [7] was “inactive” in each case. In [8], the outcome was inactive.
Regarding `O=C(Nc1cccc(F)c1)N1CCC2(CC1)CCN(C(=O)c1cccc(F)c1)CC2`, the Potency was more than 11.4 µM in [1] and more than 46 µM in test [5]. Moreover, the activity change, negative = inhibition in [2] is -7.86%; in test [3], 3.68%. Besides, in test [4], the activity, negative = inhibition is -6.46%. The Potency entry in [6] and in [7] was “inactive” in each case. Further, in test [8], the result was inactive.
On to `COc1ccc(C(=O)N2CCC3(CCCN(c4ccccn4)C3)CC2)cc1`, for which the Potency in [1] was more than 11.4 µM; in test [5], more than 46 µM. The activity change, negative = inhibition was -4.8% in test [2] and -8.78% in test [3]. For the same compound, the activity, negative = inhibition in test [4] was -3.02%. Also, the Potency result in test [6] and in [7] was “inactive” throughout. Also, the outcome in test [8] was inactive.
Regarding `O=S(=O)(c1ccccc1)N1CCC2(CCCN(c3ccccc3)C2)CC1`, the Potency in test [1] was more than 11.4 µM; in test [5], more than 46 µM; in test [9], 1.26 µM (active); in test [10] it was 3.98 µM (active); in test [12], 1.58 µM (active). The results for the activity change, negative = inhibition in test [2] and in test [3] were 17.4% and -15.8%, respectively. Besides, in test [4], the activity, negative = inhibition is 7.82%. Further, the Potency result in test [6], in test [7] and in [11] was “inactive” throughout. Further, the result in [8] was inactive.
`CC(=O)N1CCC2(CC1)CCN(C(=O)Nc1cccc(C#N)c1)CC2`: the values for the Potency in [1] and in [5] were more than 11.4 µM and more than 46 µM, respectively. Also, the activity change, negative = inhibition is 4.49% in test [2] and 8.82% in test [3]. Besides, in test [4], the activity, negative = inhibition was 3.47%. Also, the Potency entry in [6] and in test [7] was “inactive” in each case. Also, the result in test [8] was inactive.
For the compound `COC(=O)N1CCC2(CCN(C(=O)Nc3ccc(OC)cc3)CC2)CC1`, the Potency in [1] is more than 11.4 µM; in [5], more than 46 µM. Further, the activity change, negative = inhibition is -1.58% in [2] and -8.6% in test [3]. The activity, negative = inhibition in [4] was 3.42%. For the same compound, the Potency entry in [6] and in test [7] was “inactive” in each case. Also, the result in test [8] was inactive.
